Source: PubChem
IDE exosite FP = exo-site inhibitors of human insulin-degrading enzyme; 17,000 compounds, 6.3% hits; z-score at 20 µM; purified IDE, FL-6b probe fluorescence polarization; stronger effect = lower value; P14735; AID 1259349;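 active = z-score of -3 or lower, meaning strong loss of probe binding signal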;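 also: His-tagged human IDE residues 42-1019 made in E. coli with 30 nM FL-6b probe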
Target sequence (P14735 42-1019 limits assumed): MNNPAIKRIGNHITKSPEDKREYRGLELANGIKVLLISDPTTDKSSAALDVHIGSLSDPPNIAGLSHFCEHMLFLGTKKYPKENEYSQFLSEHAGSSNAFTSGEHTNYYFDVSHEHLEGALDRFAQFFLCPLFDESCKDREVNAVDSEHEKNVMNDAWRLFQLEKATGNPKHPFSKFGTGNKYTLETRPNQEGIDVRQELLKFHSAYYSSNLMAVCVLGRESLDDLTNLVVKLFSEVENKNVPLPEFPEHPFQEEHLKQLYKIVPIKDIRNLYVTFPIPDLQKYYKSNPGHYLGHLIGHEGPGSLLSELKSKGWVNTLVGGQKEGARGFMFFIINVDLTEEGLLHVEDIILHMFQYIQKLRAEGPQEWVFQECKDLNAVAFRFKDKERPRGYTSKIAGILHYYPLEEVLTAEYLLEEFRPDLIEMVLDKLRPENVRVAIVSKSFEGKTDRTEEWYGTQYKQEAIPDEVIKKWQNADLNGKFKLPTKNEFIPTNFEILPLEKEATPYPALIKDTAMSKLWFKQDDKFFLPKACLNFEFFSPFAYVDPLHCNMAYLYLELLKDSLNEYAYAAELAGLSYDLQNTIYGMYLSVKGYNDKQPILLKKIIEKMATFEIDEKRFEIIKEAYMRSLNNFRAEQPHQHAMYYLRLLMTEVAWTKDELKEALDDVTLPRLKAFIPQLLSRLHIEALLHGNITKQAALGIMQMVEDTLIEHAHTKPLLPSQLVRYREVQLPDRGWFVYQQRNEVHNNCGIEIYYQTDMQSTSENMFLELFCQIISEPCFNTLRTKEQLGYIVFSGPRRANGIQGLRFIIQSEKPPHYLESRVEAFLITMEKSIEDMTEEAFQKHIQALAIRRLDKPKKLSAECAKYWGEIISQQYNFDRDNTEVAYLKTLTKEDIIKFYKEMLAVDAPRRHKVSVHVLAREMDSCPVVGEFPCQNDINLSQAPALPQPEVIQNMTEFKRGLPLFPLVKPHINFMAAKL
A number is an active result; i = inactive. Many of the other results were omitted from the sample, so hits are more common in it than they were.

SMILES	IDE exosite FP
O=C(Cc1ccccn1)N1CCCCN2[C@@H](CO)[C@@H](c3ccc(-c4ccccc4F)cc3)[C@@H]2C1	-5.62
N#Cc1ccc(-c2ccc([C@H]3[C@H]4CN(C(=O)Cc5ccccc5)CCCCN4[C@H]3CO)cc2)cc1	i
CCCNC(=O)N1[C@@H]2c3ccc(-c4ccccc4OC)c(=O)n3C[C@H]1[C@H](CO)[C@H]2C(=O)OC	i
CCCC#Cc1ccc([C@H]2[C@H]3CN(C(=O)Cc4ccccn4)CCCCN3[C@H]2CO)cc1	i
O=C(Cc1ccccn1)N1CCCCN2[C@H](CO)[C@H](c3ccc(-c4ccccc4F)cc3)[C@H]2C1	-4.39
Cc1ccccc1-c1ccc([C@@H]2[C@@H](CO)N3CCCCN(C(=O)Cc4ccccn4)C[C@@H]23)cc1	-9.54
O=C(Cc1ccccc1)N1CCCCN2[C@H](CO)[C@H](c3ccc(C#Cc4ccccc4)cc3)[C@@H]2C1	i
CCCC#Cc1ccc([C@@H]2[C@@H](CO)N3CCCCN(C(=O)Cc4ccccn4)C[C@H]23)cc1	i
COCC#Cc1ccc([C@H]2[C@H](CO)N3CCCCN(C(=O)Cc4ccccn4)C[C@@H]23)cc1	i
CN(C)CC#Cc1ccc([C@@H]2[C@@H](CO)N3CCCCN(C(=O)Cc4ccccn4)C[C@H]23)cc1	i
C[C@H]1CN([C@@H](C)CO)C(=O)CCCn2cc(nn2)CO[C@H]1CN(C)C(=O)Oc1ccc2ccccc2c1	i
C[C@H](CO)N1C[C@H](C)[C@@H](CN(C)C(=O)Oc2cccc3ccccc23)OCc2cnnn2CCCC1=O	i
O=C(Cc1ccccn1)N1CCCCN2[C@H](C1)[C@H](c1ccc(Br)cc1)[C@@H]2CO	i
N#Cc1cccc(-c2ccc([C@H]3[C@@H](CO)N4CCCCN(C(=O)Cc5ccncc5)C[C@@H]34)cc2)c1	i
O=C(Cc1ccccn1)N1CCCCN2[C@H](CO)[C@@H](c3ccc(Br)cc3)[C@H]2C1	i
O=C(Cc1ccccn1)N1CCCCN2[C@H](CO)[C@H](c3ccc(-c4ccc(F)cc4)cc3)[C@H]2C1	i
O=C(Cc1cccnc1)N1CCCCN2[C@H](CO)[C@H](c3ccc(C#CC4CCCC4)cc3)[C@@H]2C1	i
CCCC#Cc1ccc([C@H]2[C@H](CO)N3CCCCN(C(=O)Cc4ccccn4)C[C@@H]23)cc1	i
O=C(Cc1cccnc1)N1CCCCN2[C@@H](CO)[C@H](c3ccc(/C=C/c4ccccc4)cc3)[C@@H]2C1	-9.22
O=C(Cc1cccnc1)N1CCCCN2[C@H](C1)[C@@H](c1ccc(C#CC3CCCC3)cc1)[C@@H]2CO	i
O=C(Cc1ccccn1)N1CCCCN2[C@H](CO)[C@H](c3ccc(Br)cc3)[C@@H]2C1	i
O=C1CNC[C@H]2[C@@H](c3ccc(Br)cc3)[C@H](CO)N12	i
O=C(Cc1ccccn1)N1CCCCN2[C@H](CO)[C@@H](c3ccc(-c4ccc(F)cc4)cc3)[C@@H]2C1	i
N#Cc1ccc(-c2ccc([C@H]3[C@@H](CO)N4CCCCN(C(=O)Cc5ccccc5)C[C@@H]34)cc2)cc1	i
C/C=C/c1ccc([C@@H]2[C@@H](CO)N3CCCCN(C(=O)Cc4cccnc4)C[C@H]23)cc1	i
SMILES	IDE exosite FP
O=C1CNC[C@@H]2[C@H](c3ccc(Br)cc3)[C@H](CO)N12	i
O=C(Cc1ccccn1)N1CCCCN2[C@H](CO)[C@@H](c3ccc(Br)cc3)[C@@H]2C1	i
COc1ccc(-c2ccc([C@@H]3[C@H]4CN(C(=O)Cc5ccncc5)CCCCN4[C@H]3CO)cc2)cc1	i
O=C(Cc1ccncc1)N1CCCCN2[C@H](CO)[C@H](c3ccc(C#Cc4ccccc4F)cc3)[C@@H]2C1	-4.35
O=C(Cc1ccncc1)N1CCCCN2[C@H](C1)[C@@H](c1ccc(C#Cc3ccccc3F)cc1)[C@@H]2CO	i
O=C(Cc1ccccn1)N1CCCCN2[C@@H](CO)[C@@H](c3ccc(-c4ccccc4)cc3)[C@@H]2C1	-3.54
O=C(Cc1cccnc1)N1CCCCN2[C@H](CO)[C@H](c3ccc(C#CC4(O)CCCC4)cc3)[C@H]2C1	i
O=C(Cc1cccnc1)N1CCCCN2[C@H](C1)[C@H](c1ccc(/C=C/c3ccccc3)cc1)[C@@H]2CO	-5.55
O=C(Cc1ccncc1)N1CCCCN2[C@@H](CO)[C@H](c3ccc(C#Cc4ccccc4F)cc3)[C@@H]2C1	i
O=C(Cc1ccccn1)N1CCCCN2[C@H](C1)[C@@H](c1ccc(C#Cc3ccccc3)cc1)[C@@H]2CO	-6.34
O=C(Cc1cccnc1)N1CCCCN2[C@H](CO)[C@H](c3ccc(/C=C/c4ccccc4)cc3)[C@@H]2C1	-11.2
O=C(Cc1ccccn1)N1CCCCN2[C@@H](CO)[C@H](c3ccc(-c4ccccc4F)cc3)[C@@H]2C1	i
N#Cc1cccc(-c2ccc([C@H]3[C@@H](CO)N4CCCCN(C(=O)Cc5ccccc5)C[C@@H]34)cc2)c1	i
C/C=C/c1ccc(C2[C@@H]3CN(Cc4cocn4)C[C@H]2N3)cc1 (stereo not given in full)	i
C/C=C/c1ccc([C@H]2[C@@H](CO)N3CCCCN(C(=O)Cc4cccnc4)C[C@@H]23)cc1	i
O=C(Cc1ccccn1)N1CCCCN2[C@H](CO)[C@H](c3ccc(-c4ccccc4)cc3)[C@H]2C1	-4.65
COc1ccc(C#Cc2ccc([C@@H]3[C@H]4CN(C(=O)Cc5ccccc5)CCCCN4[C@H]3CO)cc2)cc1	i
O=C(Cc1ccccn1)N1CCCCN2[C@H](C1)[C@@H](c1ccc(-c3ccccc3)cc1)[C@@H]2CO	i
N#Cc1ccc(-c2ccc([C@H]3[C@@H](CO)N4CCCCN(C(=O)Cc5ccccc5)C[C@H]34)cc2)cc1	i
CN1[C@@H](CO)[C@@H]2c3ccccc3NC[C@@H]21	i
C/C=C/c1ccc([C@@H]2[C@H]3CN(C(=O)Cc4ccncc4)CCCCN3[C@H]2CO)cc1	i
O=C(Cc1ccccn1)N1CCCCN2[C@H](CO)[C@@H](c3ccc(-c4ccccc4F)cc3)[C@H]2C1	i
COC(=O)[C@@H]1[C@@H](CO)[C@@H]2Cn3c(cccc3=O)[C@@H]2N1CC1CC1	i
C/C=C/c1ccc([C@@H]2[C@H]3CN(C(=O)Cc4cccnc4)CCCCN3[C@H]2CO)cc1	i
CCCC#Cc1ccc([C@H]2[C@@H](CO)N3CCCCN(C(=O)Cc4ccccn4)C[C@H]23)cc1	i
